# PubChem BioAssay (NCATS)
# Inconclusive results are not listed. Where a call stands in place of a potency, no number is given. Activity calls are given as the source filed them. The call rests on the fitted dose curve; in most records, active means well fitted inhibition curve with a large enough effect; inconclusive means small, poorly fitted or top-dose-only effect; inactive means flat fitted curve, though single readings scatter. Where a SMILES comes first, the peptide text is derived from it. [ ]: non-standard residue; d: D form. dPhe(4-Cl) = N[C@H](Cc1ccc(Cl)cc1)C(=O)O; d2Nal = N[C@H](Cc1ccc2ccccc2c1)C(=O)O; dCit = NC(=O)NCCC[C@@H](N)C(=O)O; d3Pal = N[C@H](Cc1cccnc1)C(=O)O
# Assay: P-glycoprotein substrates identified in KB-8-5-11 adenocarcinoma cell line, qHTS therapeutic library screen (AID 1346987); further: nearly all actives have a fitted effect of over 65% in size
# Conditions: KB-8-5-11 (P-gp overexpressing) viability, CellTiter-Glo, 72 h; series mostly up to 44.5 µM
# Procedure, shortened: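 In this qHTS, P-gp-rich KB-8-5-11 cells received library compounds across a concentration range. Viability was quantified by luminescence after 72 h at 37 degree C.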
# Potency means the concentration at half of the fitted maximal effect.
SMILES,Potency,outcome,"activity change, negative = cytotoxicity"
Cc1nc([C@](C)(O)CO)sc1-c1cnc(N)c(O[C@H](C)c2cc(F)ccc2-n2nccn2)c1,11.6 µM (active),–,–
CC1COC2(OC3CC4C5CC(O[C@@H]6O[C@H](C)[C@@H](O[C@@H]7O[C@@H](C)[C@H](O)[C@@H](O)[C@H]7O)[C@H](O)[C@H]6O)C6CC(O)CCC6(C)C5CCC4(C)C3C2C)C(O)C1 (some centres undefined),inactive,–,–
COC(=O)Cc1cc2c(c([N+](=O)[O-])c1)N(C(=O)CC[C@H](N)C(=O)O)CC2,inactive,–,–
Cn1c(=O)cc(N2CCCC(N)C2)n(Cc2cc(F)ccc2C#N)c1=O (centres undefined),inactive,–,–
C[C@H]1CC[C@@]2(OC1)O[C@H]1CC3C4CC[C@H]5C[C@@H](O)[C@H](O)C[C@]5(C)C4=CC(=O)[C@]3(C)[C@H]1[C@@H]2C (some centres undefined),inactive,–,–
COc1ncc2cc(C(=O)Nc3cc(C(=O)NCc4cccc(Cl)c4)ccc3Cl)c(=O)[nH]c2n1,5.8 µM (active),–,–
C[C@H]1[C@H](O)O[C@@H]2O[C@@]3(C)CC[C@H]4[C@H](C)CC[C@@H]1[C@@]24OO3,11.6 µM (active),–,–
O=C(CO)[C@@H](O)[C@H](O[C@@H]1O[C@H](CO)[C@H](O)[C@H](O)[C@H]1O)[C@H](O)CO,inactive,–,–
Cc1ccc(-c2c(C(=O)CF)n(CCCO)c3ncnc(N)c23)cc1,inactive,–,–
CC(=O)O[C@@H](CO[C@@H]1O[C@H](CO)[C@H](O)[C@H](O)[C@H]1O)[C@]1(C)C=C2CC[C@@H]3C(C)(C)[C@@H](O)CC[C@@]3(C)[C@@H]2CC1,inactive,–,–
CC(C)(C)c1cc(Br)cc([C@H](CC(=O)O)NC(=O)CNC(=O)c2cc(O)cc(NC3=NCC(O)CN3)c2)c1 (some centres undefined),inactive,–,–
CC(=O)N[C@H](Cc1ccc2ccccc2c1)C(=O)N[C@H](Cc1ccc(Cl)cc1)C(=O)N[C@H](Cc1cccnc1)C(=O)N[C@@H](CO)C(=O)N[C@@H](Cc1ccc(O)cc1)C(=O)N[C@H](CCCNC(N)=O)C(=O)N[C@@H](CC(C)C)C(=O)N[C@@H](CCCN=C(N)N)C(=O)N1CCC[C@H]1C(=O)N[C@H](C)C(N)=O (Ac-[d2Nal][dPhe(4-Cl)][d3Pal]SY[dCit]LRP[dA]-NH2),inactive,–,–
COc1ccc(CCC(=O)c2c(O)cc(O)cc2O[C@@H]2O[C@H](CO)[C@@H](O)[C@H](O)[C@H]2O)cc1,inactive,–,–
COC(=O)c1ccnc(-c2cc(C(=O)NCCc3ccccc3)ccn2)c1,inactive,–,–
C[C@@H]1O[C@@H](O[C@H]2[C@H](OC(=O)[C@]34CCC(C)(C)C[C@H]3C3=CCC5[C@@]6(C)CC[C@H](O[C@@H]7O[C@H](C(=O)O)[C@@H](O)[C@H](O)[C@H]7O[C@@H]7O[C@H](CO)[C@H](O)[C@H](O)[C@H]7O)[C@@](C)(C=O)C6CC[C@@]5(C)[C@]3(C)C[C@H]4O)O[C@H](C)[C@H](O[C@@H]3O[C@H](C)[C@H](O)[C@H](O)[C@H]3O)[C@@H]2O)[C@H](O)[C@H](O)[C@H]1O[C@@H]1OC[C@@H](O)[C@H](O[C@@H]2O[C@H](CO)[C@@H](O)[C@H](O)[C@H]2O)[C@H]1O (some centres undefined),–,inactive [at 5.11 µM],–
CC(=O)NCC(=O)N1C2CCC1c1cc(Nc3ncc(C(F)(F)F)c(NC4CCC4)n3)ccc12 (centres undefined),1.84 µM (active),–,–
CC1(C)CCC[C@]2(C)[C@H]3CC(=O)O[C@]3(C)CC[C@@H]12,inactive,–,–
COc1cc(C)c(C(=O)O[C@H]2[C@@H](OC(C)=O)[C@H](n3ccc(=O)[nH]c3=O)O[C@@H]2CO)c(OC)c1,inactive,–,–
CC(=O)OC1CC2(C)C3=CCC4(C)C5C(O)C(O)C(C(C)C)C5(C)CCC4(C)C3CCC2C(C)(C)C1OC1OC(CO)C(O)C(O)C1O (centres undefined),inactive,–,–
C=C1CCC2C(C)(C(=O)OC)CCCC2(C)C1CCC(C)CC(=O)O (centres undefined),inactive,–,–

SMILES,Potency,outcome,"activity change, negative = cytotoxicity"
C[C@@H]1CN(Cc2ncccn2)C[C@H]1c1nc2c(cnn2C2CCOCC2)c(=O)[nH]1,inactive,–,–
CC(C)C(CO)Nc1nc(Nc2cc(N)cc(Cl)c2)c2ncn(C(C)C)c2n1 (centres undefined),7.31 µM (active),–,–
CC1CCC2(CO)C(C(=O)O)=CCCC2C1(C)CCc1ccoc1 (centres undefined),inactive,–,–
C[C@@H]1C(=O)O[C@H](C)[C@H]1CC(=O)[C@](C)(O)[C@H]1CC[C@@]2(O)C3=CC(=O)[C@@H]4C[C@@H](O)[C@@H](O)C[C@]4(C)C3CC[C@]12C (some centres undefined),inactive,–,–
O=C(O)C1CN(Cc2ccc(-c3nc4cc(Cc5ccccc5F)ccc4s3)c(F)c2)C1,–,–,0.617% [at 9.29 µM] (inactive)
CC1(C)CC(NC(=O)C(=O)Nc2ccc(Br)cc2)CC(C)(C)N1,inactive,–,–
Nc1ncnc2c1nc(N)n2[C@@H]1O[C@H](CO)[C@@H](O)[C@H]1O,1.16 µM (active),–,–
CC(=O)c1ccc(O[C@@H]2O[C@H](CO)[C@@H](O)[C@H](O)[C@H]2O)cc1,inactive,–,–
C/C=C/C=C/C(=O)N1CC[C@]23c4ccccc4N[C@H]4N(C)c5cccc6c5[C@@]42CCN([C@H]6C2OC2(C)C)[C@H]13 (some centres undefined),inactive,–,–
CN(C)C(=O)NC1CCC(CCN2CCN(c3cccc(Cl)c3Cl)CC2)CC1 (centres undefined),–,–,-11.3% [at 9.29 µM] (inactive)
CC1(C)CC[C@]2(C(=O)O[C@@H]3O[C@H](CO[C@@H]4O[C@H](CO)[C@@H](O)[C@H](O)[C@H]4O[C@@H]4O[C@H](CO)[C@H](O)[C@H](O)[C@H]4O)[C@@H](O)[C@H](O[C@@H]4O[C@H](CO)[C@@H](O)[C@H](O)[C@H]4O)[C@H]3O)CC[C@]3(C)C(=CCC4[C@@]5(C)CC[C@H](O[C@@H]6OC[C@@H](O)[C@H](O)[C@H]6O)[C@@](C)(C(=O)O)C5CC[C@]43C)[C@@H]2C1 (some centres undefined),–,inactive [at 9.29 µM],–
O=C1OCC(c2ccccc2)=C1Cc1ccccc1,inactive,–,–
CNC(=O)c1ccccc1Nc1nc(Nc2ccc(N3CCNCC3)cc2)ncc1Cl,0.461 µM (active),–,–
C=C1C[C@]23C[C@H]1[C@@H](O)C[C@H]2[C@@]12C=C[C@H](O)[C@@](C)(C(=O)O1)[C@H]2[C@@H]3C(=O)O,inactive,–,–
C[C@@H]1CCC2C(C)(C)[C@H](O)CC[C@]2(C)[C@@]12Cc1c(O)cc3c(c1O2)CNC3=O (some centres undefined),inactive,–,–
C[C@@H]1O[C@@H](O[C@@H]2[C@@H](O)[C@H](O[C@H]3CC[C@@]4(C)C(CC[C@]5(C)C4CC=C4[C@@H]6CC(C)(C)CC[C@]6(C(=O)O[C@@H]6O[C@H](CO)[C@@H](O)[C@H](O)[C@H]6O)CC[C@]45C)C3(C)C)O[C@H](C(=O)O)[C@H]2O)[C@H](O)[C@H](O)[C@H]1O (some centres undefined),–,–,7.63% [at 9.29 µM] (inactive)
O=C1NC(=O)C(c2cn3c4c(cccc24)CCC3)C1c1c[nH]c2ccccc12 (centres undefined),1.3 µM (active),–,–
C=C1C(OC(C)=O)CCC2(C)CC3(OC)OC(=O)C(C)=C3CC12 (centres undefined),inactive,–,–
O=C(O)/C=C/c1cc2c(cc1O[C@@H]1O[C@H](CO)[C@@H](O)[C@H](O)[C@H]1O)OCO2,inactive,–,–
